According to PubChem BioAssay (NCI):
Values joined by “and” are separate entries in the source; they are usually repeats but may differ in a detail not shown here. Identical values can stand only once. Compounds without any hit were thinned out: in the full panel of roughly 83,000, 20% have a hit.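 In brief: 96-well plates, 48 h treatment, single concentration, percent growth endpoint.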 Active and inactive are the calls of the source. How the source made its calls: active means growth percent below 10; inactive means the rest. Where a SMILES comes first, the peptide text is derived from it. [ ]: non-standard residue; d: D form. ξ: configuration not given here. ξV = CC(C)C(N)C(=O)O

Experiments:
Experiment in all cases: NCI-60 one-dose screen, 48 h (100 = growth as untreated, 0 = no growth, -100 = all killed)
DU-145 prostate = details: 10 µM unless noted
K-562 leukemia = details: 10 µM
MALME-3M melanoma = details: 10 µM
MDA-MB-231 breast = details: 10 µM
SF-268 CNS = details: 10 µM
SF-295 CNS = details: 10 µM
SF-539 CNS = details: 10 µM
UACC-257 melanoma = details: 10 µM
M14 melanoma = details: 10 µM
RXF 393 renal = details: 10 µM unless noted

Measured: growth

O=C1C=C(O)c2ccccc2C1=O.[Ag]
inactive: DU-145 prostate 121% | K-562 leukemia 83.5% | MALME-3M melanoma 85.3% | MDA-MB-231 breast 89.2% | SF-268 CNS 113% | SF-295 CNS 97% | SF-539 CNS 114% | UACC-257 melanoma 76.2% | M14 melanoma 91.3%

Cc1cc(O)c(C(C)C)cc1Cl
inactive: DU-145 prostate 101% | K-562 leukemia 96.8% | MALME-3M melanoma 109% | MDA-MB-231 breast 104% | RXF 393 renal 120% | SF-268 CNS 99.3% | SF-295 CNS 100% | SF-539 CNS 105% | M14 melanoma 101%

NC1=C(Cl)C(=O)c2ccccc2C1=O
inactive: DU-145 prostate 27.1% | K-562 leukemia 57% | MDA-MB-231 breast 72.1% | RXF 393 renal 103% | SF-268 CNS 71.7% | SF-295 CNS 41% | SF-539 CNS 75.4% | UACC-257 melanoma 56.6% | M14 melanoma 28.7%
active: MALME-3M melanoma -26.3%

COc1c(O)cc2oc3cc(O)c(CC=C(C)C)c(O)c3c(=O)c2c1CC=C(C)C
inactive: DU-145 prostate 62% | K-562 leukemia 26.7% | MALME-3M melanoma 87.4% | MDA-MB-231 breast 40.2% | RXF 393 renal 83% | SF-268 CNS 57.9% | SF-295 CNS 56.2% | SF-539 CNS 89% | M14 melanoma 54.4%

CCCCCCCCCCSC(=N)N
inactive: DU-145 prostate 79.9% | K-562 leukemia 11.1% | MALME-3M melanoma 81.3% | MDA-MB-231 breast 13% | RXF 393 renal 46.1% | SF-268 CNS 73.9% | SF-295 CNS 56.4% | SF-539 CNS 68.4% | UACC-257 melanoma 29.8%

COc1cccc2c1C(=O)c1c(O)c3c(c(O)c1C2=O)C[C@@](O)(C(C)=O)C[C@@H]3OC1CC(N)C(O)C(C)O1 (stereo partly drawn)
active: DU-145 prostate -11.4% | K-562 leukemia -49.5% | MALME-3M melanoma -77.1% | MDA-MB-231 breast -17.9% | RXF 393 renal -46.9% | SF-268 CNS -14.5% | SF-295 CNS -26.9% | SF-539 CNS -70.9% | UACC-257 melanoma -33.3%

O=[N+]([O-])C1=C(c2ccccc2)SC=C(c2ccccc2)S1
inactive: DU-145 prostate 75.2% | K-562 leukemia 72.7% | MALME-3M melanoma 54.5% | MDA-MB-231 breast 69.3% | RXF 393 renal 54.2% | SF-268 CNS 97.9% | SF-295 CNS 93.7% | UACC-257 melanoma 51.3% | M14 melanoma 65.2%

O=C(C(=Cc1ccccc1)C(=O)c1ccccc1)c1ccccc1
inactive: DU-145 prostate 61.3% and 102% | K-562 leukemia 35.5% and 93.8% | MALME-3M melanoma 88.4% and 108% | MDA-MB-231 breast 70.5% and 74.8% | RXF 393 renal 66.5% and 98.8% | SF-268 CNS 58.5% and 83.3% | SF-295 CNS 65.4% and 97.7% | SF-539 CNS 72.9% and 96.9% | UACC-257 melanoma 73% and 83.7% | M14 melanoma 47.5%

CO[C@H](C(=O)[C@@H](O)[C@@H](C)O)[C@@H]1Cc2cc3cc(OC4CC(OC5CC(O)C(O)C(C)O5)C(O)C(C)O4)c(C)c(O)c3c(O)c2C(=O)[C@H]1OC1CC(OC2CC(OC3CC(C)(O)C(O)C(C)O3)C(O)C(C)O2)C(O)C(C)O1 (stereo partly drawn)
inactive: DU-145 prostate 24.7% | MDA-MB-231 breast 14.6% | SF-268 CNS 12.3% | SF-295 CNS 19.1%
active: K-562 leukemia 6.76% | MALME-3M melanoma -54.6% | RXF 393 renal 5.86% | SF-539 CNS -20.2% | UACC-257 melanoma 4.4%

CCCCCC(C)c1ccc(O)c(C)c1 (stereo not drawn)
inactive: DU-145 prostate 103% | K-562 leukemia 90.6% | RXF 393 renal 113% | SF-268 CNS 98.3% | SF-295 CNS 95.5% | SF-539 CNS 103% | UACC-257 melanoma 99.3%

CC(C)C(NC(=O)CN)C(=O)O (stereo not drawn) (H-Gly-[ξV]-OH)
inactive: DU-145 prostate 107% and 110% | K-562 leukemia 92.9% and 104% | MALME-3M melanoma 101% and 99.8% | MDA-MB-231 breast 106% | RXF 393 renal 104% and 108% | SF-268 CNS 104% and 101% | SF-295 CNS 97.4% and 101% | SF-539 CNS 103% and 106% | UACC-257 melanoma 110% and 101%

Nc1ccc2cc3ccc(N)cc3nc2c1
107% (inactive) and -17.1% (active): UACC-257 melanoma
active: K-562 leukemia 9.74%
107% (inactive) and -50.9% (active): MALME-3M melanoma
127% (inactive) and 8.54% (active): RXF 393 renal
inactive: DU-145 prostate 112% and 24.3% | MDA-MB-231 breast 97% and 18.4% | SF-268 CNS 115% and 18.5% | SF-295 CNS 114% and 14.4% | SF-539 CNS 107% and 21%
